Assay [1] is described as follows: NFAT Signaling Pathway (AID 444).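 Also: carbachol stimulus at about its EC50 of 1 µM final; % is scaled to controls: 0 for no effect and ±100 for the full control effect.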 Particulars: Jurkat NFAT-bla M1, carbachol, beta-lactamase ratio, 5 h; at 17.2 µM (top of the series) unless noted. The procedure, abridged:
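Jurkat cells with NFAT-driven β-lactamase reporter and co-expressed M1 receptor, stimulated with carbachol (final 1 uM, ~EC50), compound titration, 5 h at 37 °C. CCF4 loaded 1 h at RT; 460/530 nm ratio gave %activity and AC50.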

A short description of assay [2]: Stat Signaling Pathway (AID 446).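 Also: ME-180 cervical cancer cells given 40 pM IL-6 alongside compound; SIE-controlled beta-lactamase reporter measured as 460/530 nm FRET emission ratio; % is scaled to controls: 0 for no effect and ±100 for the full control effect.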 Particulars: ME-180 (cervical carcinoma) SIE beta-lactamase reporter, IL-6 stimulated, 5 h; at 17.2 µM (top of the series) unless noted. The procedure, abridged:
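Compound effects on IL-6-induced STAT reporter activity were measured in ME-180 cells. After overnight culture, cells were co-treated with 40 pM IL-6 for 5 hrs before beta-lactamase substrate loading at room temperature.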

Assay [3] has as its target Glucocorticoid receptor (Homo sapiens) (UniProt P04150). In words: GR-GFP Redistribution (AID 450;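 active = compounds whose dose series gives a full or clear partial fitted curve of increased nuclear translocation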; also: potency is read from the fitted curve at half-maximal effect).

SMILES strings stand for the structures. Values without a mark were called inactive. Unless noted, calls follow the shape of the dose curve; as a rule, active = well fitted curve in either direction with a large enough effect (not every such curve was filed as active); inconclusive = small, poorly fitted or top-dose-only effect, or another doubt; inactive = flat fitted curve, though single readings scatter. Results filed as inconclusive are left out.

Sequence of Glucocorticoid receptor (Homo sapiens) (P04150 whole entry, looked up): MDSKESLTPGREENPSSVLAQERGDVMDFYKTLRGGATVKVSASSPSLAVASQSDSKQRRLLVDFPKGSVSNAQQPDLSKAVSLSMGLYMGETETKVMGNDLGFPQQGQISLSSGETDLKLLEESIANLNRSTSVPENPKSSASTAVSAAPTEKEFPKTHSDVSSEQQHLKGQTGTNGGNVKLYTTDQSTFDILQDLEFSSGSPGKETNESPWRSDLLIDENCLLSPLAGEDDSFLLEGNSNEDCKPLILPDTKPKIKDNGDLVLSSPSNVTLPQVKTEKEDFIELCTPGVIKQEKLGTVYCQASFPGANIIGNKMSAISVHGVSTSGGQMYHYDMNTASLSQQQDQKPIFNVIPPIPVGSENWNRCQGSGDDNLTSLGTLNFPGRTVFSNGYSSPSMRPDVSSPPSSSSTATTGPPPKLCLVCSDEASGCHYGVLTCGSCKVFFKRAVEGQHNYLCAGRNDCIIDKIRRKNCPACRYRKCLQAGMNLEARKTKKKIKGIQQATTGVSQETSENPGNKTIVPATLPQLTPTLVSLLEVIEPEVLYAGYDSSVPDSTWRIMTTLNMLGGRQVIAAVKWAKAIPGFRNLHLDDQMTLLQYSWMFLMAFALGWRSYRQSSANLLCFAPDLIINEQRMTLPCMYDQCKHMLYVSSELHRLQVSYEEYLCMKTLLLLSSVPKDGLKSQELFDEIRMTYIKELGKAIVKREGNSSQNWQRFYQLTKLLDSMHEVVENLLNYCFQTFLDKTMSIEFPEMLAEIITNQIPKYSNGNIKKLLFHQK

For `CC1(C(=O)O)CCC(C(=O)NC2CCCCCC2)C1(C)C` (stereo unspecified), the activity change, negative = inhibition in assay [1] was -7.92%. Further, in assay [2], the activity, negative = inhibition is 10.5%. Moreover, the Potency in assay [3] was more than 20.6 µM.

Consider `COCCOC(=O)c1c(C)oc2ccc(OC(=O)COc3c(F)c(F)c(F)c(F)c3F)cc12`, for which the activity change, negative = inhibition in assay [1] was -2.9%. Moreover, the activity, negative = inhibition in assay [2] is 1.17%. Besides, the Potency in assay [3] is more than 20.6 µM.

For the molecule `COc1ccc(C(=O)N/C(N)=N/c2nc3ccccc3o2)cc1`, the activity change, negative = inhibition in assay [1] is -19%. Further, the activity, negative = inhibition in assay [2] is -5.99%. In addition, the Potency in assay [3] is more than 20.6 µM.

For the molecule `CCOc1ccc(-c2nnc3sc(COc4ccccc4)nn23)cc1`, the activity change, negative = inhibition in assay [1] was 4.76%. For the same molecule, the activity, negative = inhibition in assay [2] was 4.42%. The Potency in assay [3] was more than 20.6 µM.

Take `Cc1sc(-n2c(C)cc(/C=N/n3cnnc3)c2C)c(C#N)c1C`: the activity change, negative = inhibition in assay [1] is -9.91%. In addition, the activity, negative = inhibition in assay [2] was -17%. Further, the Potency in assay [3] is more than 20.6 µM.

With `c1ccc(N2CCN(c3nc(-c4ccccn4)nc4ccccc34)CC2)cc1`, in assay [1], the activity change, negative = inhibition was 0.815%. The activity, negative = inhibition in assay [2] is -14.9%. Besides, the Potency in assay [3] is more than 20.6 µM.

As for `Cc1cccc(Nc2ncnc3ccccc23)c1`, the activity change, negative = inhibition in assay [1] is -1.27%. In addition, the activity, negative = inhibition in assay [2] is -0.134%. The Potency in assay [3] was more than 20.6 µM.

Turning to `CCCCC(=O)c1c(C)cc(C)[nH]c1=O`, the activity change, negative = inhibition in assay [1] is 4.24%. In addition, in assay [2], the activity, negative = inhibition is 1.99%. For the same molecule, the Potency in assay [3] is more than 20.6 µM.

Take `N#CC1=C(N)NC(SCc2ccc(F)cc2)=C(C#N)C12CCCCC2`: in assay [2], the activity, negative = inhibition was -24.1%. Also, the Potency in assay [3] is more than 20.6 µM.

Take `COC(=O)c1ccc(Cn2cnc3c(sc4nc(N5CCOCC5)c5c(c43)CCCC5)c2=O)o1`: in assay [2], the activity, negative = inhibition is -11.4%. In assay [3], the Potency is more than 20.6 µM.

For `CCN(CC)c1ccc2c(C)c(-c3ccc(N)cc3)c(=O)oc2c1`, the activity, negative = inhibition in assay [2] was 14.8%. The Potency in assay [3] was more than 20.6 µM.

`CCCc1nn(C)c2c1C(c1cccnc1)C(C#N)=C(N)O2` (stereo unspecified): in assay [2], the activity, negative = inhibition was 4.95%. In assay [3], the Potency is more than 20.6 µM.

`Cc1coc2c(O)cc3c(c12)OC1(N2CCCCC2)C(=O)NCCCC31` (stereo unspecified): in assay [2], the activity, negative = inhibition is -21.8%. Also, in assay [3], the Potency is more than 20.6 µM.

Take `COC(=O)CC1=C(C(=O)OC)C(c2ccncc2)C(C#N)=C(N)O1` (stereo unspecified): in assay [2], the activity, negative = inhibition is 0.288%. Besides, the Potency in assay [3] is more than 20.6 µM.

`COc1ccc(Nc2cc(C)nc(-n3nc(C)cc3C)n2)cc1`: the activity, negative = inhibition in assay [2] is -13%. The Potency in assay [3] is more than 20.6 µM.

Turning to `Cn1c(NCC(O)c2ccccc2)nc2c1c(=O)n(Cc1ccc(Cl)cc1)c(=O)n2C` (stereo unspecified), the activity, negative = inhibition in assay [2] was -24.9%. In addition, the Potency in assay [3] was more than 20.6 µM.

For the molecule `O=C(CCN1CCCC1Cc1ccccc1)c1ccc2c(c1)OCCO2` (stereo unspecified), the activity, negative = inhibition in assay [2] was 14.7%. Also, the Potency in assay [3] was more than 20.6 µM.

Turning to `COc1cccc(-c2nc(N3CCCCC3)c3ccccc3n2)c1O`, the activity, negative = inhibition in assay [2] was -5.07%. In addition, in assay [3], the Potency was more than 20.6 µM.

On to `CCN(CC)c1ccc(-c2nn3c(-c4cccnc4)nnc3s2)cc1`, for which, in assay [2], the activity, negative = inhibition was -29.8%. The Potency in assay [3] was more than 20.6 µM.

For `CC(NC(=O)CSc1nc2c(cc1C#N)CN(C)CC2)c1ccccc1` (stereo unspecified), the activity, negative = inhibition in assay [2] was -4.3%. Besides, the Potency in assay [3] is more than 20.6 µM.

On to `NCCN1C(=O)c2ccccc2[C@@]1(O)c1ccc(Cl)cc1`, for which the activity, negative = inhibition in assay [2] is 2.46% [at 7.69 µM].

In the case of `N=c1c2c(-c3ccccc3)c(-c3ccccc3)n(Cc3ccccc3)c2ncn1CCCn1ccnc1`, in assay [2], the activity, negative = inhibition was 9.95%. Besides, in assay [3], the Potency was more than 20.6 µM.
